# Screens as filed in PubChem BioAssay.
# Rab9 prom act: qHTS Assay for Rab9 Promoter Activators. Potency, µM (top dose mostly 9.22 µM), usual class: activators. 320,000 tested, 2.8% active. AID 485297, 2010. Huh7 Rab9 promoter-luciferase reporter, luminescence, 24 h; note: nearly all actives have a fitted effect of over 60% in size
#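 Rab9 promoter-driven luciferase in stably transfected Huh7 cells; 1500 cells/well rested 2 h, exposed to compound in DMSO for 24 h at 37 °C, 5% CO2. Luminescence read 10 min after adding luciferase reagent at ambient temperature.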
# NPC1 prom act: qHTS Assay for NPC1 Promoter Activators. 320,000 tested, 2.4% active. AID 485313, 2010. Potency, µM (highest dose often 9.22 µM), usual class: activators. Huh7 NPC1 promoter luciferase reporter, 24 h; note: nearly all actives have a fitted effect of over 60% in size
#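 Stable NPC1-promoter luciferase Huh7 line; cpd (DMSO) 24 h, 37 °C, 5% CO2; Amplite luciferase reagent 10 min RT; luminescence readout. qHTS format.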
# ELG1 genotoxic: qHTS screen for small molecules that induce genotoxicity in human embryonic kidney (HEK293T) cells expressing luciferase-tagged ELG1; HEK293T ELG1-luciferase reporter, luminescence, 16 h; Potency, µM (series often up to 46 µM), actives largely listed as activators; 330,000 tested, 1.3% active; AID 504466, 2011; note: nearly all actives have a fitted effect of over 60% in size
#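 After overnight (16 hr) compound treatment at 37 °C, ELG1-luciferase HEK293T cells were lysed with ONE-Glo; luminescence quantified 30 min later at room temperature.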
# FLuc counter: qHTS profiling assay for firefly luciferase inhibitor/activator using purifed enzyme and Km concentrations of substrates (counterscreen for miR-21 project) | Potency, µM (highest dose often 57.5 µM), most hits filed as inhibitors | Luciferin 4-monooxygenase (Photinus pyralis), P08659 | purified FLuc, Km substrates, luminescence inhibition | 360,000 tested, 6.9% active; note: nearly all actives have a fitted effect of over 55% in size
# Target sequence (P08659 whole entry, looked up): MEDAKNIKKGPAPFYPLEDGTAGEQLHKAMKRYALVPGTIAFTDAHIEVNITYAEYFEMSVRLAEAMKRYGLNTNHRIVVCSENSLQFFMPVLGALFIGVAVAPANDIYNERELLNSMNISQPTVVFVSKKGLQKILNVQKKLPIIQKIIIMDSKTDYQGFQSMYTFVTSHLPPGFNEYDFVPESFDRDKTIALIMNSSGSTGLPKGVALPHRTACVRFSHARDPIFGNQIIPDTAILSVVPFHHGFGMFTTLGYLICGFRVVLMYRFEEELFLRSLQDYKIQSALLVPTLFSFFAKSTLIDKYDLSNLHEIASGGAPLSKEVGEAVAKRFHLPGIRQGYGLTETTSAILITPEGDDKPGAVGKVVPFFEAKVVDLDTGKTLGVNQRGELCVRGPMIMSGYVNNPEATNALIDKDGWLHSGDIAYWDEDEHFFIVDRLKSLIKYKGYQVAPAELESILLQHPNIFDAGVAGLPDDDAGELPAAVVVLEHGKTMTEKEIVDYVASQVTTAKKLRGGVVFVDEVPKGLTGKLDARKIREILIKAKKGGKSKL
#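 Purified P. pyralis luciferase (10nM final) with 10uM D-luciferin and 10uM ATP (Km levels) in 50mM Tris acetate pH 7.5, 10mM Mg acetate, 0.01% Tween-20, 0.05% BSA; qHTS 6-point titration, ~60 µM downward; luminescence read.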
# SMN2 splice up: qHTS Assay for Enhancers of SMN2 Splice Variant Expression | 210,000 tested, 2.8% active | Potency, µM (series often up to 46.1 µM), actives largely listed as activators | AID 1458, 2008 | HEK293 SMN2-luciferase splicing reporter, luminescence, 30-36 h; note: nearly all actives have a fitted effect of over 55% in size
#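 HEK293 cells carry an SMN2 […]–luciferase reporter in which exon 7 inclusion puts luciferase in frame. Cells were plated 10-12 h before compound addition, then incubated 30-36 h at 37C. ONE-Glo luminescence was read; sodium butyrate at 4.5 mM final served as control.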
# ELG1 repair inh: qHTS screen for small molecules that inhibit ELG1-dependent DNA repair in human embryonic kidney (HEK293T) cells expressing luciferase-tagged ELG1 | 330,000 tested, 2.3% active | AID 504467, 2011 | Potency, µM (top dose mostly 46.1 µM), actives largely listed as inhibitors | HEK293T ELG1-luciferase reporter, luminescence, 16 h; DNA damage induced by 5-fluorouridine; note: nearly all actives have a fitted effect of over 55% in size
#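 DMSO vehicle served as the neutral condition. Each well held 2,000 cells given 5-fluorouridine plus compound; after 16 hr at 37 °C/5% CO2, ONE-Glo was added and luciferase measured 30 min later.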
# Numbers stand for hits; - = inactive; ? = inconclusive; . = not tested or not shown; [ ] = remark or other dose. Rows were chosen to be rich in hits. Some 9.2% of all compounds tested hit in one or more screens of this group. Calls come from the whole dose curve; as a rule, active = well fitted curve in the direction sought with a large enough effect; inconclusive = small, poorly fitted or top-dose-only effect, or another doubt; inactive = no such curve, though single readings can be large; an effect the other way counts as inactive or inconclusive.
SMILES,Rab9 prom act,NPC1 prom act,ELG1 genotoxic,FLuc counter,SMN2 splice up,ELG1 repair inh
Nc1cccc2c1C(=O)N(CCOc1ccc(F)cc1)C2=O,1.6µM,1.8µM,2.1µM,2.7µM,.,?
CC(=O)c1ccc(NC(=O)c2noc3c2CCCCC3)cc1,2µM,1.1µM,2.9µM,7.6µM,8.9µM,?
c1ccc2sc(N3CCN(Cc4ccc5c(c4)OCO5)CC3)nc2c1,.,.,.,.,-,.
Clc1ccc(-c2nc(NCCCN3CCOCC3)c3ccccc3n2)cc1,-,-,-,-,.,23.1µM
CN(C)c1ccc(/C=N/NC(=O)CCCO)cc1,-,-,-,-,-,?
CN(C)c1ccc(/C=N/n2ncc3ccccc32)cc1,?,-,?,10.7µM,8.91µM,?
COc1cccc(CNC(=O)c2ccncc2)c1,-,-,-,16.9µM,.,-
C=CCSc1nnc(-c2cc3c(s2)-c2ccccc2CC3)o1,?,-,-,12µM,?,?
COc1ccccc1NC(=O)CSc1nnc(NC(=O)NC2CCCCC2)s1,.,.,.,2.39µM,.,.
C[C@@H]1CN([C@@H](C)CO)C(=O)c2cc(NS(=O)(=O)c3cccs3)ccc2O[C@H]1CN(C)Cc1ccc(C(F)(F)F)cc1,.,.,-,.,.,16.4µM
COc1ccc(-n2nc(C)cc2N)cc1,-,-,-,-,.,?
COc1cc(C(=O)Nc2ccc3ccccc3c2)cc(OC)c1OC,-,-,?,19µM,.,-
COc1cccc(NC(=O)C(=O)NCc2ccncc2)c1,?,-,?,19µM,12.6µM,?
O=C(CCCOc1ccccc1)N1CCN(c2ccc(F)cc2)CC1,-,-,?,27µM,-,?
CC(C)C(=O)Nc1nc(-c2ccc3c(c2)CCN3C(=O)C2CC2)cs1,?,?,-,15µM,.,-
COc1ccc(CNCCS(=O)(=O)NN2CCOCC2)cc1,.,.,-,.,.,-
Cc1ccc(NC(=O)Nc2ccc3c(c2)OCO3)cc1F,1.3µM,1.1µM,9.2µM,0.6µM,.,?
Cn1cccc1C(=O)NCCc1ccc(Cl)cc1,2.5µM,2.8µM,?,15µM,.,?
C=CCOc1cccc(/C=C/c2nc3ccccc3c(=O)[nH]2)c1,3.55µM,?,9.2µM,1.51µM,.,?
COc1ccc2nc(NC(=O)CSc3nnc(-c4ccoc4C)n3C)sc2c1,3.55µM,2.82µM,-,2.69µM,?,?
CCCCOc1ccc(S(=O)(=O)Nc2cccc(-c3ccc(N4CCOCC4)nn3)c2)cc1,.,.,.,13.5µM,.,.
COc1ccc(OC)c(NC(=O)CSc2nncc3ccc(OC)c(OC)c23)c1,-,-,-,-,.,21µM
COC(=O)c1cccc(Nc2nc(-c3cccnc3)nc3ccccc23)c1,-,-,-,-,.,7.3µM
O=C1C(C=NCCCN2CCCC2=O)=C(O)c2ccccc21,?,?,18µM,19µM,?,?
Nc1ccc2nc(-c3cccnc3)[nH]c2c1,-,-,-,?,-,-
SMILES,Rab9 prom act,NPC1 prom act,ELG1 genotoxic,FLuc counter,SMN2 splice up,ELG1 repair inh
COc1ccccc1NC(=O)N1CCC(c2nc3cc(C)c(C)cc3[nH]2)CC1,-,-,?,?,-,-
CC[C@H](C)[C@H]1O[C@]2(CC[C@@H]1C)C[C@@H]1C[C@@H](C/C=C(\C)[C@H](O[C@@H]3C[C@H](OC)[C@H](O[C@@H]4C[C@H](OC)[C@@H](O)[C@H](C)O4)[C@H](C)O3)[C@@H](C)/C=C/C=C3\CO[C@@H]4[C@H](O)C(C)=C[C@@H](C(=O)O1)[C@]34O)O2,.,.,.,.,-,.
Cc1ccc(C)c(N2CCN(C(=O)CCn3c(=O)c4cccn4c4cccnc43)CC2)c1,.,.,.,-,.,.
CC(=O)c1c(C)[nH]c(C(=O)Nc2ccc(Cl)cc2F)c1C,2.8µM,1.8µM,?,9.5µM,.,?
CSc1ccc(NC(=O)NCCCN2CCC(Cc3ccccc3)CC2)cc1,-,-,-,-,.,-
CCOC(=O)C1=C(C)N(C)C(C)=C(C(=O)OCC)C1c1ccsc1,-,-,-,-,-,-
COC(=O)CCCC(=O)N1CCCC(CCC(=O)NCc2ccc(F)c(F)c2)C1 (stereo not drawn),-,-,?,16.9µM,.,-
CSCC[C@H](NC(=O)[C@@H]1Cc2ccccc2CN1)C(=O)Nc1ccc2c(c1)OCO2,-,-,-[9.26 µM],?,.,?
COc1ccc(CNS(=O)(=O)c2ccc(-c3ccc(=O)[nH]n3)s2)cc1OC,-,-,-,-,.,-
COC(=O)c1cc2sc(Cl)cc2n1Cc1nc(-c2ccccc2F)oc1C,.,.,.,-,-,.
Cc1ccc(C(=O)OCC(=O)NCc2ccccc2)cc1S(=O)(=O)N1CCCCC1,-,-,-,?,.,-
CCc1sc(NC(=O)C(C)C)nc1-c1ccccc1,-,-,-,-,-,-
CCN(CC)S(=O)(=O)c1cccc(NC(=O)CNc2cccc(S(=O)(=O)N3CCCC3)c2)c1,-,-,-,-,.,0.33µM
CCc1ccccc1NC(=O)N1CCc2ccccc2C1,-,-,-,-,.,?
Cc1ccc(Cl)cc1NC(=O)N(C)CCO,-,-,-,-,.,-
CC(C)(C)c1ccc(OCC(=O)Nc2ccc(-c3nc4cccnc4o3)cc2)cc1,.,.,.,-,-,.
Cc1ncc(CSc2ccc(Cl)cc2)c(CO)c1O,-,-,-,-,.,?
COc1ccc(Cn2cccc(NC(=O)Nc3ccc(F)cc3)c2=O)cc1,-,-,-,?,.,?
COc1cc(CN2CCC(n3nccc3NC(=O)c3ccc4c(c3)OCO4)CC2)ccc1O,-,-,-,-,.,-
COc1cccc(NC(=O)c2ccc(NC(=O)C(C)(C)C)cc2)c1,?,?,-,9.53µM,12.6µM,?
Cn1c(O)c(C(C#N)=C2N=c3ccccc3=N2)c2ccccc21,-,-,-,9.5µM,-,-
Cc1cccc(/C=N/NC(=O)c2ccc(F)cc2)n1,-,-,-,12µM,.,?
Cc1ccc(/C=C/c2onc(C)c2S(=O)(=O)N2CCC(C(=O)N3CCOc4ccc(C)cc43)CC2)cc1,.,.,.,-,.,.
O=C(Nc1ccccc1N1CCN(C(=O)c2ccccc2)CC1)c1ccc(Br)o1,-[1.84 µM],-,-,-,.,-
Cc1ccc(C(=O)NNC(=O)Cn2nnc3ccccc32)cc1,-,-,-,-,.,?
CCOC(=O)c1cnc(SCC(=O)N2CCOCC2)nc1N,-,-,-,-,.,?
O=C(c1ccccc1)c1coc2ccc(O)c(Cl)c12,-,-,?,?,-,?
O=C(NNC(=O)c1ccccn1)c1cccc([N+](=O)[O-])c1,-,-,-,-,-,12µM
Cc1ccc(S(=O)(=O)Nc2nc(-c3ccc(F)cc3)cs2)cc1,-,-,-,-,.,-
CC(C)CC(=O)Nc1ccc(C(=O)OCc2cc(=O)n3nc(C(C)C)sc3n2)cc1,.,.,.,-,.,.
